Laboratory results reported in article PMC7862700, “An all-to-all approach to the identification of sequence-specific readers for epigenetic DNA modifications on cytosine”.

Legend:
Assay in all cases: DAPPL (digital affinity profiling via proximity ligation, sequencing); 10 mM Tris-HCl pH 7.5, 50 mM NaCl, 1 mM DTT, 4% glycerol, room temperature, 30 min; GST-TFs on glutathione beads, 16-mer random dsDNA library, 0.1% formaldehyde crosslink after washing; high values mean tight binding
FLI1 = biological target: T1, FLI1 (Homo sapiens, UniProt Q01543 1-452); details: protein: recombinant; tags: N-terminal GST; dsDNA, one strand shown
T1 sequence: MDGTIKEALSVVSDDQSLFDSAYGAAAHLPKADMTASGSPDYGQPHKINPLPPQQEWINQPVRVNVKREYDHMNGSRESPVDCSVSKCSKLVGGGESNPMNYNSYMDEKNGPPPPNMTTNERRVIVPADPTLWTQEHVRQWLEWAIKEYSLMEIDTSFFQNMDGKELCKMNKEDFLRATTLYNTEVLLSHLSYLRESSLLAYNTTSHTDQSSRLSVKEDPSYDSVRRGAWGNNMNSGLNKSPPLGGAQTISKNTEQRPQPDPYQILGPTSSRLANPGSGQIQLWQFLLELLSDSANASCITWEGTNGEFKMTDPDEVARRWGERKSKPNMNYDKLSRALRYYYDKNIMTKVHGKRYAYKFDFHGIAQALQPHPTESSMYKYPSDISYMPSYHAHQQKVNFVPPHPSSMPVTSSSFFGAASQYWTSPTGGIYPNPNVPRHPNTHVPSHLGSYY
In short: (§1)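 Sequencing on an Illumina NextSeq500 followed washing, crosslinking with 0.1% formaldehyde, proximity ligation (BsaI/T4 ligase, 1 h, 37 °C) and PCR amplification of pools that had been incubated for 30 min at room temperature with 200 nmole of a random double-stranded 16-mer DNA library in Tris/NaCl/DTT/glycerol buffer. Each pool held DNA-barcoded human transcription factors, expressed in yeast as GST fusions and captured on glutathione beads, plus a tag-only sample. Binding signal is a hexamer's read frequency for a factor divided by its frequency in the tag-only sample.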

ELK1 = biological target: T2, ELK1 (Homo sapiens, UniProt P19419 1-428); details: protein: recombinant; tags: N-terminal GST; dsDNA, one strand shown
T2 sequence: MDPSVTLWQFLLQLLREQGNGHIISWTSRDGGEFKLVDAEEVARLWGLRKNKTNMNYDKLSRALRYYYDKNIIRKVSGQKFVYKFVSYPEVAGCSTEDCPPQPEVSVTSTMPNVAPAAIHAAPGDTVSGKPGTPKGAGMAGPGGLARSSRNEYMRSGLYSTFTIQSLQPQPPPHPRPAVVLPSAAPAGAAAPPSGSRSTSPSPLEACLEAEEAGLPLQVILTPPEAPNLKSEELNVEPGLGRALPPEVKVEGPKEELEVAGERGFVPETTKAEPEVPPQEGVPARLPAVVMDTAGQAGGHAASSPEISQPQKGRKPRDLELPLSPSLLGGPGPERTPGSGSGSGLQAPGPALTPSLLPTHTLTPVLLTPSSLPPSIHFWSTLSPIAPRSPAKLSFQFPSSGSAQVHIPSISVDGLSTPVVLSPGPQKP
In short: as §1

GABPA = biological target: T3, GABPA (Homo sapiens, UniProt Q06546 1-454); details: protein: recombinant; tags: N-terminal GST; dsDNA, one strand shown
T3 sequence: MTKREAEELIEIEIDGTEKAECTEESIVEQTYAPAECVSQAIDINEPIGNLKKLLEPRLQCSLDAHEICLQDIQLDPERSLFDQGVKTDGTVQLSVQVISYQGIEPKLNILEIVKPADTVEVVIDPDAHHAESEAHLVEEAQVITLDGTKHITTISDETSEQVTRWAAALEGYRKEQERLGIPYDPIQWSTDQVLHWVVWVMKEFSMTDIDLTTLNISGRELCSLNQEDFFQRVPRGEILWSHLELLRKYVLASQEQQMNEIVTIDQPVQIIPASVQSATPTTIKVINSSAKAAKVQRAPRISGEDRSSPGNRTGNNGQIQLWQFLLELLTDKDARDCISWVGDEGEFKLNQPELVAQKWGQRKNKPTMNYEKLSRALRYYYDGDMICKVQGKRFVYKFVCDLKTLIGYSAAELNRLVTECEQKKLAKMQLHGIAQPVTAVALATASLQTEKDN
In short: as §1

ERG = biological target: T4, ERG (Homo sapiens, UniProt P11308 1-479); details: protein: recombinant; tags: N-terminal GST; dsDNA, one strand shown
T4 sequence: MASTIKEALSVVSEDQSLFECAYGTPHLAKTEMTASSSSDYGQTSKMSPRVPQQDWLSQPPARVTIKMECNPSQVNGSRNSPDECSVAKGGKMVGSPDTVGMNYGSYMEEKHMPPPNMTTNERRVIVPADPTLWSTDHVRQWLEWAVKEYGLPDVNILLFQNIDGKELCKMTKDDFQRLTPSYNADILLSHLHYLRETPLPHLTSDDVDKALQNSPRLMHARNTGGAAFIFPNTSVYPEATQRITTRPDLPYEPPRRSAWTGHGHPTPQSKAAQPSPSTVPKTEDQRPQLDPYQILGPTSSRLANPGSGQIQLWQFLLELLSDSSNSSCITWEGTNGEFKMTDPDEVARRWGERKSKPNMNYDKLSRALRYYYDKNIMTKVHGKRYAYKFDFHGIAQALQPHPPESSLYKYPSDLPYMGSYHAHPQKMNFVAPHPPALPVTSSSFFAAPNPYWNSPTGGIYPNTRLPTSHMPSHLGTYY
In short: as §1

ELF1 = ELF1 (Homo sapiens, UniProt P32519 1-619); details: protein: recombinant; tags: N-terminal GST; dsDNA, one strand shown
Sequence of ELF1 (P32519 whole entry): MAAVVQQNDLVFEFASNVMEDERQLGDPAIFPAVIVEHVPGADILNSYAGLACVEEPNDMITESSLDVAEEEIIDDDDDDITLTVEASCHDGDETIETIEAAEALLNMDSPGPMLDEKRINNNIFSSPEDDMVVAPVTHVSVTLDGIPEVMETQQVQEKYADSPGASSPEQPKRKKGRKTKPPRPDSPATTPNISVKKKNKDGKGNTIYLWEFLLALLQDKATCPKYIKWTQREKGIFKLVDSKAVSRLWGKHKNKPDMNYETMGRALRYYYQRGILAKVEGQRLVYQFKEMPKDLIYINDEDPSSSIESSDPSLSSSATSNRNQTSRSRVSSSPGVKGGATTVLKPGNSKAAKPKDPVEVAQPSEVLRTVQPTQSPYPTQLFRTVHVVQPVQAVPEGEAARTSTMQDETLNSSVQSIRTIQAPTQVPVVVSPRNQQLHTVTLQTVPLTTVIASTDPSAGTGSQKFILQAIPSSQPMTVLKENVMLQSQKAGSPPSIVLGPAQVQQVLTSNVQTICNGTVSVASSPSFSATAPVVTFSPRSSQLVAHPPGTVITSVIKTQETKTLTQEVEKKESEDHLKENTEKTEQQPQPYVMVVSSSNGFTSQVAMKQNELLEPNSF
In short: as §1

EHF = biological target: T5, EHF (Homo sapiens, UniProt Q9NZC4 1-300); details: protein: recombinant; tags: N-terminal GST; dsDNA, one strand shown
T5 sequence: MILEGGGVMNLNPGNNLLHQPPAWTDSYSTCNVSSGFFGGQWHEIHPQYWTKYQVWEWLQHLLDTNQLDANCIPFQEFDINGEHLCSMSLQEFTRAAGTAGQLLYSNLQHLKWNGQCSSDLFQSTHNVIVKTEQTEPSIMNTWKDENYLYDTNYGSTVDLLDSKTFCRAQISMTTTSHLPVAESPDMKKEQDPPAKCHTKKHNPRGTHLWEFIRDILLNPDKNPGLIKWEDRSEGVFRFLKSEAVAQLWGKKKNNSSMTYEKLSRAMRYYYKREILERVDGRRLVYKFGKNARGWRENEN
In short: as §1

SPI1 = SPI1 (Homo sapiens, UniProt P17947 1-270); details: protein: recombinant; tags: N-terminal GST; dsDNA, one strand shown
In short: as §1

SPIB = SPIB (Homo sapiens, UniProt Q01892 1-262); details: protein: recombinant; tags: N-terminal GST; dsDNA, one strand shown
Sequence of SPIB (Q01892 whole entry): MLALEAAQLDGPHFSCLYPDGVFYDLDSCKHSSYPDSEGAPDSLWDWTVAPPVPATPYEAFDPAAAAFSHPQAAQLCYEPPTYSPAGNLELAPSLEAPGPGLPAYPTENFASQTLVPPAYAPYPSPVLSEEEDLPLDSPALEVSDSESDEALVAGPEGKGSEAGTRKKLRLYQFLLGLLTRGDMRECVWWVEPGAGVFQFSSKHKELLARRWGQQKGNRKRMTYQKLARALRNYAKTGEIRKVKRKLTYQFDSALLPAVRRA
In short: as §1

ELK3 = biological target: T6, ELK3 (Homo sapiens, UniProt P41970 1-407); details: protein: recombinant; tags: N-terminal GST; dsDNA, one strand shown
T6 sequence: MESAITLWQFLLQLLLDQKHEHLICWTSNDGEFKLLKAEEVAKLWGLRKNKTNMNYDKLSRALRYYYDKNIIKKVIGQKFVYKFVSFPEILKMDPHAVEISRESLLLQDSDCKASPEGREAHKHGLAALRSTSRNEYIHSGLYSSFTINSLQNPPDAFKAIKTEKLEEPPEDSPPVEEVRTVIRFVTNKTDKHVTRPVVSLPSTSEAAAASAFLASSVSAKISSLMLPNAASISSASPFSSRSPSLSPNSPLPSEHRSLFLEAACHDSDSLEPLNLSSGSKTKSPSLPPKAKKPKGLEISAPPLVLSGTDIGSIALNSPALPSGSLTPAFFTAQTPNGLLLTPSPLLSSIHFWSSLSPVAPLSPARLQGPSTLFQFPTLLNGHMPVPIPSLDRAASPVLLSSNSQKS
In short: as §1

FEV = biological target: T7, FEV (Homo sapiens, UniProt Q99581 1-238); details: protein: recombinant; tags: N-terminal GST; dsDNA, one strand shown
T7 sequence: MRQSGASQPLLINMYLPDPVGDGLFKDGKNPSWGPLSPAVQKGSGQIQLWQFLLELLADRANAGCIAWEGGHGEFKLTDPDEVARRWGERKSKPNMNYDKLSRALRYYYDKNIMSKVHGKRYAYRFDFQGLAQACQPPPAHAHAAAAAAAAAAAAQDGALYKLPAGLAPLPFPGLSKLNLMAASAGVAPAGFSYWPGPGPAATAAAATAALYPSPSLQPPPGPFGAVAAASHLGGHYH
In short: as §1

ETV5 = ETV5 (Homo sapiens, UniProt P41161 1-510); details: protein: recombinant; tags: N-terminal GST; dsDNA, one strand shown
Sequence of ETV5 (P41161 whole entry): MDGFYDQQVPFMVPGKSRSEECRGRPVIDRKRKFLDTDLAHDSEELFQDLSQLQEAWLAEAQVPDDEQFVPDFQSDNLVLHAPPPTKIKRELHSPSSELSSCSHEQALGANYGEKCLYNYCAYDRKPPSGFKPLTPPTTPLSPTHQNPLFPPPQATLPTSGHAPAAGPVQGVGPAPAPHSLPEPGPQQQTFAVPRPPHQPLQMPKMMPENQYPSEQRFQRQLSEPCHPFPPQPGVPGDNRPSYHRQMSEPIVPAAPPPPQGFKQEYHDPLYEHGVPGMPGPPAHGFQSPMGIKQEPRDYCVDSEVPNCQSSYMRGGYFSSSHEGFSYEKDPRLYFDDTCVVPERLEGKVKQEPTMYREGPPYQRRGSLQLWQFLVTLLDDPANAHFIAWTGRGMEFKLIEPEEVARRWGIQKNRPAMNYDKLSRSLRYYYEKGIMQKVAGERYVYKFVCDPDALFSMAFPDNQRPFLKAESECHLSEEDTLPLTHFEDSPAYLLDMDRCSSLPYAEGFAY
In short: as §1

HSF1 = HSF1 (Homo sapiens, UniProt Q00613 1-529); details: protein: recombinant; tags: N-terminal GST; chain copies: 3; dsDNA, one strand shown
Sequence of HSF1 (Q00613 whole entry): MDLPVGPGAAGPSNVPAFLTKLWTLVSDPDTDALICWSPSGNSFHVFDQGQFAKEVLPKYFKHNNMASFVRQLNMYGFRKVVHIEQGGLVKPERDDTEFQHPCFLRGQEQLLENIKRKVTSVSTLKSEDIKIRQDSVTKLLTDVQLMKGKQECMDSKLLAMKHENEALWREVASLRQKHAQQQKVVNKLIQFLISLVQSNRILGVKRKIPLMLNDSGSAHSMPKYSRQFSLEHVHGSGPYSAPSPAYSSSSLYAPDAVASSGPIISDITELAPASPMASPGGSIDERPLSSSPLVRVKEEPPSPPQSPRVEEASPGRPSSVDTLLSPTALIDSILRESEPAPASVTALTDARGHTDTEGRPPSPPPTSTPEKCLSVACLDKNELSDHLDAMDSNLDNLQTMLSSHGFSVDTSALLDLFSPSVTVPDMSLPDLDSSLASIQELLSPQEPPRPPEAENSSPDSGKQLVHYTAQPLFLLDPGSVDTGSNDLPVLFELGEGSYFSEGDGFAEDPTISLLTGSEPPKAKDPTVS
In short: as §1

SPIC = biological target: T8, SPIC (Homo sapiens, UniProt Q8N5J4 1-248); details: protein: recombinant; tags: N-terminal GST; dsDNA, one strand shown
T8 sequence: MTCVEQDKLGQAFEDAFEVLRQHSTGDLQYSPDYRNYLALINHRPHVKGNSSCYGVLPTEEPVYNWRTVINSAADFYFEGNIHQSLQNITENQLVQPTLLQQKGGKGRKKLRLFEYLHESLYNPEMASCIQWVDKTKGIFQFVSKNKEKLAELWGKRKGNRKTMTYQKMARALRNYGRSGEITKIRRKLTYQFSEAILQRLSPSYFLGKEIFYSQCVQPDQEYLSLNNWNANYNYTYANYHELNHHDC
In short: as §1

ELF4 = ELF4 (Homo sapiens, UniProt Q99607 1-663); details: protein: recombinant; tags: N-terminal GST; dsDNA, one strand shown
Sequence of ELF4 (Q99607 whole entry): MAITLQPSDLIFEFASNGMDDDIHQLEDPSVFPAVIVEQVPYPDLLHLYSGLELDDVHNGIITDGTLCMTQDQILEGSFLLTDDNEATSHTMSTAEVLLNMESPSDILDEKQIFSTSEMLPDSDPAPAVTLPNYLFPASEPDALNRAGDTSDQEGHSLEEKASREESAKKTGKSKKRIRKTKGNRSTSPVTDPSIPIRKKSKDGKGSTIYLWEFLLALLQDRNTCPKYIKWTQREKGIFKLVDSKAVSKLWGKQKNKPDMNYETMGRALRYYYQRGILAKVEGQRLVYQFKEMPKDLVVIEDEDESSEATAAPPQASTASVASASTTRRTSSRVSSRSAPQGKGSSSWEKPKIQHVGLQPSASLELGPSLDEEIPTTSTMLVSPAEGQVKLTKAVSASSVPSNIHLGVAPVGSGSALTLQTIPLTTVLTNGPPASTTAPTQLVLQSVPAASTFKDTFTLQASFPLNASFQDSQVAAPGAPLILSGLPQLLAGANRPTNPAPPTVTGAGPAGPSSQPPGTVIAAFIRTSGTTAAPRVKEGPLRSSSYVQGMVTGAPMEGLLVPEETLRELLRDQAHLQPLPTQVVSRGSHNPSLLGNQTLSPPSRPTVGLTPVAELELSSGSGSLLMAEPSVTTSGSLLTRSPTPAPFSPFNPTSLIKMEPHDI
In short: as §1

ELK4 = biological target: T9, ELK4 (Homo sapiens, UniProt P28324-2 1-405); details: protein: recombinant; tags: N-terminal GST; dsDNA, one strand shown
T9 sequence: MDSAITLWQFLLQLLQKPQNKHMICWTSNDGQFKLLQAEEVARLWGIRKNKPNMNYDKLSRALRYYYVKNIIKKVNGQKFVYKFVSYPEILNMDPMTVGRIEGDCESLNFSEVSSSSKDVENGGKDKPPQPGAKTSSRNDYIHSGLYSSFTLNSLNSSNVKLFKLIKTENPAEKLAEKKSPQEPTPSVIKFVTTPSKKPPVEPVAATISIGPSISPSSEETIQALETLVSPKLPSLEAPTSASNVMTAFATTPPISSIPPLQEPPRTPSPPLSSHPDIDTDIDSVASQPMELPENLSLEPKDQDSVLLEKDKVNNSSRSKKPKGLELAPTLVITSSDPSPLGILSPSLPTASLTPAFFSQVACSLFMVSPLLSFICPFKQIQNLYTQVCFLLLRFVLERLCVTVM
In short: as §1

ETV2 = biological target: T10, ETV2 (Homo sapiens, UniProt O00321 1-342); details: protein: recombinant; tags: N-terminal GST; dsDNA, one strand shown
T10 sequence: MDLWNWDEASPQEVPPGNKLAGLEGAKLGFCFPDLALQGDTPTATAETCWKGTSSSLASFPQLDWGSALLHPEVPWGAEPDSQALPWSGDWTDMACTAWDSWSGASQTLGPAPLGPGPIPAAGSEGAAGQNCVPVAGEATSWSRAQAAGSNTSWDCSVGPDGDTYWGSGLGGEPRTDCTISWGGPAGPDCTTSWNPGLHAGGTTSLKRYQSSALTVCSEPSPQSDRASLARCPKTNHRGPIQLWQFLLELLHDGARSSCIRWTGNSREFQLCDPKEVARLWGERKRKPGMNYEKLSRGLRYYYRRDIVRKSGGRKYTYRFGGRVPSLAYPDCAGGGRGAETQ
In short: as §1

ELF3 = biological target: T11, ELF3 (Homo sapiens, UniProt P78545 1-371); details: protein: recombinant; tags: N-terminal GST; dsDNA, one strand shown
T11 sequence: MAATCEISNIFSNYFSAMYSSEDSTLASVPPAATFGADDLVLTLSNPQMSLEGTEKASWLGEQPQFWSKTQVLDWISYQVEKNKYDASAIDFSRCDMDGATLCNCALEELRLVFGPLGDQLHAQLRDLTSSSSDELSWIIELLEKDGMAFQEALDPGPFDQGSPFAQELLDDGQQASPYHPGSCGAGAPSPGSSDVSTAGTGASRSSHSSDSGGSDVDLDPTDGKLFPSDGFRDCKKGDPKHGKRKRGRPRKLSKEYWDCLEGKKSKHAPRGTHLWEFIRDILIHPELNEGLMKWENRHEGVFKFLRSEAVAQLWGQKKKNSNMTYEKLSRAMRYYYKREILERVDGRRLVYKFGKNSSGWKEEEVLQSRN
In short: as §1

CRX = CRX (Homo sapiens, UniProt O43186 1-299); details: protein: recombinant; tags: N-terminal GST; dsDNA, one strand shown
Sequence of CRX (O43186 whole entry): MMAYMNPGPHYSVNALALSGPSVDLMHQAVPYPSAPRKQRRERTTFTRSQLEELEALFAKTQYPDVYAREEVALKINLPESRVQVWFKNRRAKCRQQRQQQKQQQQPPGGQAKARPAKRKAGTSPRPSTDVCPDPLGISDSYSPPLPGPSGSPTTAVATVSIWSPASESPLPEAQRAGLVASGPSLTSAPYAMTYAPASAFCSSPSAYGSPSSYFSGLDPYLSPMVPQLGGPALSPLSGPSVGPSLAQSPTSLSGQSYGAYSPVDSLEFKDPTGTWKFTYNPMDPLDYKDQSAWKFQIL
In short: as §1

ETV1 = ETV1 (Homo sapiens, UniProt P50549 1-477); details: protein: recombinant; tags: N-terminal GST; dsDNA, one strand shown
Sequence of ETV1 (P50549 whole entry): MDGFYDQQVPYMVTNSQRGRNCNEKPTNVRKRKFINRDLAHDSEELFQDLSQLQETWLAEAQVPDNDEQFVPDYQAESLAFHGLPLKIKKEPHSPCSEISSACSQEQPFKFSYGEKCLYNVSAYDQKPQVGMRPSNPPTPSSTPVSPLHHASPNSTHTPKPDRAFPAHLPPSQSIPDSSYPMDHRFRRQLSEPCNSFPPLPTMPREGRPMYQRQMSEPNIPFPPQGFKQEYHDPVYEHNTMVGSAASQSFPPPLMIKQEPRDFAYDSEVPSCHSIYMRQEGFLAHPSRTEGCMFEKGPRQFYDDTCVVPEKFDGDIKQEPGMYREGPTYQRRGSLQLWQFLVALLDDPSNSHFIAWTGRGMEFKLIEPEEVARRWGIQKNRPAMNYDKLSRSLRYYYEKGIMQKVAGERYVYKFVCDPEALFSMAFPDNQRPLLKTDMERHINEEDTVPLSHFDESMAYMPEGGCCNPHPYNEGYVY
In short: as §1

For GATTAT, the binding signal (FLI1) was 1.04 fold enrichment (6-mer frequency, TF over GST control), the binding signal (ELK1) was 1.1 fold enrichment (6-mer frequency, TF over GST control) and the binding signal (GABPA) was 1.1 fold enrichment (6-mer frequency, TF over GST control). The binding signal (ERG) was 1.06 fold enrichment (6-mer frequency, TF over GST control), the binding signal (ELF1) was 1.02 fold enrichment (6-mer frequency, TF over GST control) and the binding signal (EHF) was 1.09 fold enrichment (6-mer frequency, TF over GST control). For the same sequence, the binding signal (SPI1) was 1.03 fold enrichment (6-mer frequency, TF over GST control), the binding signal (SPIB) was 1.11 fold enrichment (6-mer frequency, TF over GST control) and the binding signal (ELK3) was 1.07 fold enrichment (6-mer frequency, TF over GST control). The binding signal (FEV) was 1.01 fold enrichment (6-mer frequency, TF over GST control), the binding signal (ETV5) was 1.03 fold enrichment (6-mer frequency, TF over GST control) and the binding signal (HSF1) was 2.66 fold enrichment (6-mer frequency, TF over GST control). The binding signal (SPIC) was 1.09 fold enrichment (6-mer frequency, TF over GST control), the binding signal (ELF4) was 1.14 fold enrichment (6-mer frequency, TF over GST control) and the binding signal (ELK4) was 1.06 fold enrichment (6-mer frequency, TF over GST control). For the same sequence, the binding signal (ETV2) was 1.07 fold enrichment (6-mer frequency, TF over GST control), the binding signal (ELF3) was 1.16 fold enrichment (6-mer frequency, TF over GST control) and the binding signal (CRX) was 4.27 fold enrichment (6-mer frequency, TF over GST control). For the same sequence, the binding signal (ETV1) was 1.06 fold enrichment (6-mer frequency, TF over GST control).
